PubChem BioAssay AID504333 (National Center for Advancing Translational Sciences (NCATS), 2011)
Among all 360,000 compounds or so, about 16,000 (4.4%) were called active. Roughly 9% stayed inconclusive and do not appear here. What follows is part of a selection rich in actives, with near analogues and random picks from the rest. Unmarked numbers belong to inactive results. Calls follow the shape of the dose curve; as a rule, active = well fitted inhibition curve with a large enough effect; inconclusive = small, poorly fitted or top-dose-only effect; inactive = no such curve, though single readings can be large or run the other way.

These compounds were tested against Bromodomain adjacent to zinc finger domain protein 2B (Homo sapiens) (UniProt Q9UIF8) (assay: qHTS Assay for Inhibitors of BAZ2B). Conditions: AlphaScreen BAZ2B-H3K14Ac peptide displacement; series mostly up to 114 µM; activity change, negative = inhibition: at the top concentration.
Summary of the method: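 Protein-peptide AlphaScreen: BAZ2B 50 nM, b-H3K14Ac 50 nM, 1x PBS pH 7.4 + 0.01% Tween-20. Preincubation 30 min RT; cpd 30 min RT (top 110 uM); beads 20 min RT, light-protected.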
% is scaled to controls: 0 for no effect and ±100 for the full control effect; potency is read from the fitted curve at half-maximal effect.
Also: nearly all actives have a fitted effect of over 60% in size.

Bromodomain adjacent to zinc finger domain protein 2B (Homo sapiens), sequence (Q9UIF8 whole entry, looked up, the tested form may be a part): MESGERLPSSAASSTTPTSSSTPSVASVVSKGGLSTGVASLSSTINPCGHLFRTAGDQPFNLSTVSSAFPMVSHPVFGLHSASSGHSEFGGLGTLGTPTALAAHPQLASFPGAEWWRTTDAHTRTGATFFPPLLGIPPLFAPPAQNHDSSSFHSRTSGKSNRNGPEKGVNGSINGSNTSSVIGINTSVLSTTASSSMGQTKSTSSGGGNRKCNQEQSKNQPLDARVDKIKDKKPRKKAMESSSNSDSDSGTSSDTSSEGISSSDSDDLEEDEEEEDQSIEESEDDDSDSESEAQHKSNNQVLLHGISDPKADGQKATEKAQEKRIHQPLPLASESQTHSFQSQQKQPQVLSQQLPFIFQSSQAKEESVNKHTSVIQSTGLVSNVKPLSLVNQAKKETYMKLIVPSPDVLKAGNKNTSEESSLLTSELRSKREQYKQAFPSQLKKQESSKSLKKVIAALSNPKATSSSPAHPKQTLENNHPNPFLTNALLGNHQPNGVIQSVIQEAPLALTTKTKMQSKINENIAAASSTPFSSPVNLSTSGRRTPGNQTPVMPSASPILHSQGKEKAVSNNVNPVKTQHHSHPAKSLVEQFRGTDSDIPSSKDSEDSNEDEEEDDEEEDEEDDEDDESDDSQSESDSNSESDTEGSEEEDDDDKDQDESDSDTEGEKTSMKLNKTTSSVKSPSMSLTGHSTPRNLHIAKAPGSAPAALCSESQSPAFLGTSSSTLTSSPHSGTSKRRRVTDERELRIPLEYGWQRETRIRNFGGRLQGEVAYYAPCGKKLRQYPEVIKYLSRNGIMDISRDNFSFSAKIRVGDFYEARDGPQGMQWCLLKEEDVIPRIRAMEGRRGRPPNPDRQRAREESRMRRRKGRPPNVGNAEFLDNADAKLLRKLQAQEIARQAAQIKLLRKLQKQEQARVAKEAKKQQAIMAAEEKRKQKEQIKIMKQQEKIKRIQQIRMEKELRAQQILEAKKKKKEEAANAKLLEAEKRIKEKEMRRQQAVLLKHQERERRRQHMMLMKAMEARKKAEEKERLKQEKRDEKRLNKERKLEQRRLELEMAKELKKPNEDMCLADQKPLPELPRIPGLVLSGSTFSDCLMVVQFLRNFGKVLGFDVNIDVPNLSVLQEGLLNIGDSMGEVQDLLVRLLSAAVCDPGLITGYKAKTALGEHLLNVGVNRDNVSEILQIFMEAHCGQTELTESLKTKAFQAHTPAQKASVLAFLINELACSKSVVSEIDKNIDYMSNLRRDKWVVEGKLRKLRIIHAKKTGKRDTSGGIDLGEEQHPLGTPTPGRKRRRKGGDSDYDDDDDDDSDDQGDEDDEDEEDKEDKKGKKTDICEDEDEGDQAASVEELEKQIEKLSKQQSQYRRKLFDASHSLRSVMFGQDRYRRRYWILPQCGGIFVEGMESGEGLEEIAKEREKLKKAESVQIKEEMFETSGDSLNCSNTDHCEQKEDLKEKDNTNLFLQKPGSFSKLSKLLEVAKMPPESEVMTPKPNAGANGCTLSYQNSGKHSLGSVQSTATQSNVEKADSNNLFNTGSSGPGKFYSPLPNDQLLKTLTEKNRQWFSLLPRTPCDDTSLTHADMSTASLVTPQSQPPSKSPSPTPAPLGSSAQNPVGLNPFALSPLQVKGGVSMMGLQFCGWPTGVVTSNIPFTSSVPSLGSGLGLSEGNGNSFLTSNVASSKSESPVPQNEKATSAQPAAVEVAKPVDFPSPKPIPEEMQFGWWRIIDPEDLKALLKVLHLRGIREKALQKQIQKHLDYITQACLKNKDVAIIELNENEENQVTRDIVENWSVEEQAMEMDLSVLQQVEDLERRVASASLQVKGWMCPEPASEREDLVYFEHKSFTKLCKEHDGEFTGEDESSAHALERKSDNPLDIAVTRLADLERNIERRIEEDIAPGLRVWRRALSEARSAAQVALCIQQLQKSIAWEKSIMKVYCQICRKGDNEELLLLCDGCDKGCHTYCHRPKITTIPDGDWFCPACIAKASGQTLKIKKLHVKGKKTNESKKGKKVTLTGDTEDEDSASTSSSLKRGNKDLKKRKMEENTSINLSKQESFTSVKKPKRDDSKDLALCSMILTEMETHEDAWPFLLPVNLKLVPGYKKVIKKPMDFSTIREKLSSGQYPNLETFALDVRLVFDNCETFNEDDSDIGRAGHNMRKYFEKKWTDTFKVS

| Compound | activity change, negative = inhibition | Potency |
| --- | --- | --- |
| CCOC(=O)c1c(C)[nH]c(CCC(=O)NCCCN2CCN(c3cc(C)ccc3C)CC2)c1C | -32.7% |  |
| CCOC(=O)c1c(NC(=O)CSc2nccc(=O)[nH]2)sc(C)c1C | -9.27% |  |
| O=C(c1cccc([N+](=O)[O-])c1)N1CCN(Cc2ccccc2)CC1 | 20.8% |  |
| O=C(NCCN1C(=O)S/C(=C\c2cccnc2)C1=O)c1cccc(OC(F)F)c1 | 4.16% |  |
| CCc1ccc(NC(=O)c2sc3nc4c(cc3c2N)CN(CC)CC4)cc1 |  | 35.5 µM (active) |
| COc1ccccc1CNC(=O)c1ccc(CS(=O)c2ccccc2Cl)o1 (centres undefined) | -9.68% |  |
| O=C(COC(=O)c1ccco1)NCc1ccc(Cl)cc1 | -1.66% |  |
| COc1ccc(/C=C2/SC(=O)N(CCCCCC(=O)Nc3ccccc3C(=O)O)C2=S)cc1 |  | 56.2 µM (active) |
| CCC(=O)Nc1ccccc1-c1nc2ccccc2n(CC(=O)Nc2ccc(C)c(C)c2)c1=O | -15.9% |  |
| COc1ccc(CC(=O)Nc2nc3n(n2)C(c2ccccc2)CC(=O)N3)cc1OC (centres undefined) | -28.7% |  |
| CCCn1c2ccccc2c2cnn(CC(=O)NCCCOC(C)C)c(=O)c21 | -7.08% |  |
| O=C(Nc1ccc(-c2nc3cc(NC(=O)c4ccccc4Cl)ccc3o2)cc1)c1ccccc1Cl | 10.3% |  |
| CC1CCN(c2oc(-c3ccccc3F)nc2C#N)CC1 |  | 14.1 µM (active) |
| S=C(c1ccccc1)N1CCCC1 | 5.22% |  |
| COC(=O)COc1ccc2c(c1C)O/C(=C\c1ccco1)C2=O |  | 50.1 µM (active) |
| Cc1oc2ccc(O)c(CN3CCCCC3)c2c1C(=O)Nc1cccc(C(F)(F)F)c1 | -14.8% |  |
| O=C(CCN1CCN(c2ccccc2)CC1)NNC(=S)Nc1ccccc1 | -17.5% |  |
| CCOC(=O)c1[nH]c2c(c1-c1ccccc1)C(=O)CC(c1ccc(Cl)cc1)C2 (centres undefined) | 3.42% |  |
| COc1ccc(NC(=O)[C@H](NC(=O)[C@@H]2Cc3ccccc3CN2)c2ccccc2)cc1 | -11.2% |  |
| Cc1cc(C(=O)Nc2cccc(C(F)(F)F)c2)c2c(C)nn(-c3cccc(F)c3)c2n1 | 18% [at 57.1 µM] |  |
| Cc1cc(C(=O)N/N=C/c2ccc(O)c([N+](=O)[O-])c2)c(C)n1-c1ccc(F)cc1 |  | 50.1 µM (active) |
| Cc1ccc(C(=O)Nc2nnc(C3=COCCO3)o2)cc1C |  | 50.1 µM (active) |
| CC(=O)c1cc(-c2ccccc2)n(CCC(=O)NC2CCCCCC2)c1C |  | 50.1 µM (active) |
| Cc1cc(NC(=O)CSc2nnnn2-c2ccc(F)cc2)no1 | 4.09% |  |
| CCOC(=O)c1scc(-c2ccc(C)cc2)c1S(=O)(=O)Nc1cc(C)ccc1C | -8.58% |  |

| Compound | activity change, negative = inhibition | Potency |
| --- | --- | --- |
| CCOC(=O)c1[nH]c(C)c(CCC(=O)N2CCN(c3ccccc3)CC2)c1C | -11.8% |  |
| Cc1cccc(NC(=O)CSc2nc3c([nH]c4ccccc43)c(=O)n2-c2cc(C)cc(C)c2)c1 | 3.67% |  |
| CCc1cccc(NC(=O)c2cnc(N3CCOCC3)c3ccccc23)c1 | -0.0325% |  |
| COc1cc(OC)cc(C(=O)NC(=S)N2CCN(c3ccc(C(F)(F)F)cc3[N+](=O)[O-])CC2)c1 | 62.3% |  |
| Cc1cccc(OCCSc2nc3ccc(NC(=O)COc4ccccc4C)cc3s2)c1 | -0.749% |  |
| COc1ccccc1CNC(=O)CCn1c(=O)c2ccccc2n(CC(=O)Nc2ccc(Br)cc2F)c1=O | -9.92% |  |
| COC(=O)c1cc(NC(=O)CN2CCN(C(C)=O)CC2)cc(C(=O)OC)c1 | -8.23% |  |
| CCc1cccc(NC(=O)CSc2nccn2C)c1 | -37.7% |  |
| CCc1ccc(-n2nnc(-c3nc(-c4ccccc4)no3)c2C)cc1 | 4.12% |  |
| COc1cc(C(=O)N2CCN(c3ccc(Nc4ccc(C)cc4)nn3)CC2)cc(OC)c1OC | -18.6% |  |
| COc1ccc(/C(O)=C2/C(=O)C(=O)N(CCCN(C)C)C2c2ccccc2)cc1OC (centres undefined) | 6.91% |  |
| CCOC(=O)N1CCc2c(sc(NCc3cccc(F)c3)c2C(=O)Nc2ccccc2OCC)C1 | -24.5% |  |
| CS(=O)(=O)C1=NN2C(=N)/C(=C\c3ccc(OCCOc4ccccc4)cc3)C(=O)N=C2S1 |  | 50.1 µM (active) |
| O=S(=O)(c1ccc(NC(=S)NN=C(C2CC2)C2CC2)cc1)N1CCOCC1 | -17.6% |  |
| Cc1ccc(-c2c[n+](CC(=O)Nc3ccccc3)c3n2CCC3)cc1 | -4.1% |  |
| Cc1ccc(O)c(NC(=O)CCS(=O)(=O)c2nc(-c3ccc4c(c3)OCO4)cc(C(F)(F)F)n2)c1 | -27% |  |
| COc1ccc(C(=O)NNc2cc(C)nc(NNC(=O)c3ccc(OC)cc3)n2)cc1 | 17.5% |  |
| CN(C)CCOc1cccc(Br)c1 |  | 44.7 µM (active) |
| O=C(c1cc(-c2ccco2)nc2ccccc12)N(Cc1nnc(-c2ccc(Cl)cc2)o1)C1CC1 | 1.6% |  |
| C=CCO/N=C/C1=C(O)C(C(=O)OC)C(C)(C)CC1=O (centres undefined) |  | 39.8 µM (active) |
| Cc1cc(/C=N/NC(N)=O)c(C)n1C1CCCCC1 |  | 50.1 µM (active) |
| COCn1c(COc2ccccc2)nc2ccccc21 | 0.462% |  |
| CC(=C1C(=O)c2ccccc2C1=O)N1CCN(c2ccccn2)CC1 | -6.35% |  |
| CCc1cccc(-n2nnc(-c3nsc(NC(=O)c4ccc(C)cc4)n3)c2C)c1 | 1.17% |  |
